# In all, about 52,000 compounds went through this assay and about 4,300 (8.3%) were called active. The sample as a whole holds a higher share of actives than the screen did. A number with no mark means an inactive call. Cut-off read from the data, not from the text of the source: active = survival mostly below about 52% (no sharp cut-off); inactive = mostly above about 56%.
# Tested on: DeltatarO mutant
# Assay: S. aureus survival, RN4220 and DeltatarO strains – OD600, teichoic acid synthesis inhibitors, primary screen (AID 463173)
# Details: S. aureus RN4220 wild type/DeltatarO growth, OD600, 18 h, active compounds read low, screened at 18.75 µg/mL (by protocol)
row,SMILES,survival
1,COC(=O)c1nc(C(=O)OC)c(C(=O)OC)nc1C(=O)OC,95%
2,COc1ccc(S(=O)(=O)C(C)(C)C)cc1,78%
3,COc1cccc(NC(=O)N(Cc2c[nH]c3ccccc23)C2CCCCCC2)c1,46%
4,COC(=O)c1ccc(NC(=O)N2CCC(CN3CCc4ccccc4C3)CC2)cc1,6% (active)
5,CCCCOC(=O)CSc1ncnc2sc3c(c12)CCC(C)C3 (centres undefined),17% (active)
6,COc1ccc(NC(=O)Cn2c(=O)n(CCCC(=O)NCc3ccccc3Cl)c(=O)c3ccccc32)c(OC)c1,125%
7,COc1ccc(OC)c(NC(=O)c2cc(S(=O)(=O)NCCc3ccc(Cl)cc3)ccc2F)c1,70%
8,Cc1ccc(-c2cn3c(n2)sc2cc(C(=O)NC4CCCCCC4)ccc23)cc1,94%
9,CCc1ccccc1NC(=O)N1CC(C)Sc2ccccc21 (centres undefined),77%
10,Cc1ccc(OCCCC(=O)Nc2ccc3c(c2)OCO3)cc1,100%
11,CCCCOc1ccc(C(=O)NCCc2csc(-c3ccc(OC)cc3)n2)cc1,108%
12,CCCc1cnc2c(c1SCC(=O)Nc1c(C)cc(C)cc1C)c(=O)n(C)c(=O)n2C,94%
13,CCCCNC(=O)c1cc2n(n1)CCCN(Cc1ccc(C)cc1)C2=O,32% (active)
14,COC(=O)c1ccc(Cl)cc1NC(=O)NCCc1c(C)nn(C)c1C,81%
15,O=C1c2ccccc2-c2nc3ncnn3c(-c3ccc4c(c3)OCO4)c21,49% (active)
16,O=C(CSc1nnc(-c2cccc(F)c2)o1)N1c2ccccc2Sc2ccccc21,114%
17,Cc1ccc(C2C=C(c3ccc(F)cc3)Nc3nc(CCCO)nn32)cc1 (centres undefined),53%
18,COc1ccc(-c2cc(C(=O)Nc3c(C)nn(Cc4ccc(C)cc4)c3C)no2)cc1OC,60%
19,Cc1ccc(C2c3c(-c4ccccc4O)n[nH]c3C(=O)N2CCc2ccccc2)cc1 (centres undefined),32% (active)
20,Cc1ccc2nc(SCc3nc(-c4ccc(Cl)cc4)no3)[nH]c2c1,28% (active)
21,CCn1nc(C)c2c(-c3ccccc3)cc(=O)n(C(C)C(=O)NCCc3ccc(OC)c(OC)c3)c21 (centres undefined),92%
22,COc1ccc(-c2nc3c4ccccc4n(CC(=O)Nc4cc(F)ccc4F)c(=O)n3n2)cc1,84%
23,CC(C)Cn1cc(NC(=O)N2CCN(c3cccc(C(F)(F)F)c3)CC2)c2ccccc2c1=O,77%
24,Cc1ccccc1CSc1ncc(Cl)c(C(=O)Nc2nc3ccc(F)cc3s2)n1,100%

row,SMILES,survival
1,COC(=O)c1cc2occc2n1CC(=O)Nc1ccc(C(C)C)cc1,93%
2,Cc1ccc(CN(Cc2ccco2)c2cnc(S(C)(=O)=O)nc2C(=O)Nc2ccc(Br)cc2)o1,105%
3,CCCCC1CCC(C(=O)N2CC(=O)Nc3ccc(C)cc3C2c2ccc(F)cc2)CC1 (centres undefined),126%
4,Cc1ccc(C(C)C)c(OCC(O)CN2CCN(c3ccccc3F)CC2)c1 (centres undefined),-5% (active)
5,CC1CCCN(CNC(=O)c2ccccc2)C1 (centres undefined),92%
6,Cc1ccc(SCC(=O)Nc2ccc3oc(-c4ccc(F)cc4)nc3c2)cc1,80%
7,CCOC(=O)c1c(NC(=O)COc2ccc(OC)cc2)sc(C(=O)N(CC)CC)c1C,3% (active)
8,CCCCN(C)S(=O)(=O)c1cc(-c2cc(C)no2)ccc1C,84%
9,Cc1cc(C)c(S(=O)(=O)Nc2cc(-c3cn4ccccc4n3)ccc2C)cc1C,56%
10,O=C(CCn1cnnn1)Nc1cc(C(F)(F)F)cc(C(F)(F)F)c1,69% (active)
11,Cc1cccc(-c2nc(CSCC(=O)NCCc3ccc(Cl)cc3)c(C)o2)c1,-7% (active)
12,COc1ccc(CCNC(=O)CCCCn2c(=O)c3ccccc3n(Cc3ccccc3C)c2=O)cc1OC,95%
13,CCc1cc2c(cc3c(=O)n(CCCC(=O)NCc4cccc(Cl)c4)ncn32)s1,67%
14,CCOC(=O)c1c(C)[nH]c(C)c1S(=O)(=O)N1CCC(C(=O)N2CCN(c3ccccc3)CC2)CC1,90%
15,COc1ccc(NC(=O)Cn2c(=O)oc3cc(Cl)ccc32)c(OC)c1,91%
16,O=c1oc2ccccc2cc1-c1cn2cc(Cc3ccc(Cl)cc3)sc2n1,84%
17,Cc1ccc(C(=O)N2CCCn3c2nc2ccccc23)cc1,70%
18,CCCCCn1c(CNC(=O)c2ccccc2)nc2ccccc21,67%
19,CCS(=O)(=O)N1CCc2cc(C(=O)Nc3ccc(OC)c(Cl)c3)ccc21,47%
20,CCCc1cc(C(=O)Nc2c(C)nn(Cc3ccc(C)cc3)c2C)no1,73%
21,COc1ccccc1NC(=O)CSc1nc(-c2ccc(C(C)(C)C)cc2)c(C#N)c(=O)[nH]1,52%
22,O=C(Cn1cc(S(=O)(=O)Cc2ccccc2Cl)c2ccccc21)Nc1cccc(C(F)(F)F)c1,75%
23,Cc1cc(Br)ccc1NC(=O)C(NS(=O)(=O)c1cccs1)c1ccccc1 (centres undefined),31% (active)
24,O=S(=O)(NC1CCc2ccccc21)c1ccc(S(=O)(=O)N2CCCC2)cc1 (centres undefined),82%

row,SMILES,survival
1,Cc1ccc(C(=O)CSc2nc(C)cc(C)c2C(=O)Nc2cccc(C)c2)cc1,43%
2,CCCOc1ccc(-c2nc3ccccc3c(=O)o2)cc1,64%
3,COC(=O)c1cc2oc(C)cc2n1Cc1ccc(Cl)cc1,73%
4,O=S(=O)(Nc1ccc(Cl)cc1)c1cccc(S(=O)(=O)c2ccc(Cl)c(Cl)c2)c1,37% (active)
5,CSc1ncc(C(=O)N2CCN(c3cccc(C(F)(F)F)c3)CC2)c(C)n1,69%
6,Cc1ccccc1OCCSc1nc(C)c(Cc2ccccc2)c(=O)[nH]1,97%
7,CCOc1ccc(NC(=O)CSc2oc(-c3ccc(F)cc3)nc2S(=O)(=O)c2ccc(C)cc2)cc1,63%
8,CCN1CC=C2C(C#N)=C(N)C(C#N)(C#N)C(c3ccc(OC)c4ccccc34)C2C1 (centres undefined),108%
9,CCN(c1ccccc1)S(=O)(=O)c1nnc(NC(=O)COc2cccc(C)c2)s1,107%
10,COC(=O)c1sc(-c2ccccc2)cc1NC(=O)c1cccc(Cl)c1,34% (active)
11,Cc1ccc(NC(=O)c2cc3nc(-c4ccccc4)cc(-c4ccccc4)n3n2)cc1,60%
12,COc1ccccc1N1CCN(C(=O)CNS(=O)(=O)c2ccc(Br)s2)CC1,116%
13,CCOc1ccccc1NC(=O)CN1c2ccccc2S(=O)(=O)c2ccccc21,37% (active)
14,CCN(CC)S(=O)(=O)c1nnc(NC(=O)COc2cccc(C)c2)s1,94%
15,COc1cc2nc(Nc3cccc(C)c3)nc(N)c2cc1OC,67%
16,CCN(CC)S(=O)(=O)c1ccc2oc(C(=O)Nc3ccc(Br)cc3F)c(C)c2c1,69%
17,CCCCNC(=O)c1cnn2c(C)c(Cc3c(C)cc(C)cc3C)c(C)nc12,102%
18,O=C(CSc1nc2ccccc2nc1Cc1ccc(Cl)cc1)N1CCc2ccccc21,93%
19,CC1CCCCN1CCCNC(=O)c1cc(Sc2cccc(Cl)c2)nc2ccccc12 (centres undefined),68%
20,CCCn1c(CNC(=O)c2ccc(F)cc2)nc2ccccc21,76%
21,O=C(Nc1c(-c2ccccc2)nc2ccccn12)c1ccccc1F,48%
22,COc1ccc(C(=O)/C=C\Nc2ccc(S(=O)(=O)N=C(N)N)cc2)cc1OC,76%
23,O=C(Cc1cccc([N+](=O)[O-])c1)NCc1nc2cccnc2n1Cc1ccc(F)cc1,118%
24,Cc1ccccc1CNC(=O)C(=O)NCC(c1ccc2c(c1)OCO2)N1CCOCC1 (centres undefined),87%

row,SMILES,survival
1,CC1=C(c2ccc(C(C)C)cc2)S(=O)(=O)N=C1N1CCC(C(=O)NCCc2ccco2)CC1,6% (active)
2,COc1cccc(Cn2c(=O)n(Cc3ccccc3)c(=O)c3c2c2cc(OC)ccc2n3C)c1,64%
3,CC1CCc2sc3ncnc(NCCCN(C)C)c3c2C1 (centres undefined),117%
4,COc1ccc(N2CCN(C(=O)C3CCN(S(=O)(=O)c4cn(C)cn4)CC3)CC2)cc1,69%
5,CCC(=O)N1c2ccccc2CC1C(=O)N1CCN(c2cccc(Cl)c2)CC1 (centres undefined),77%
6,CCC(=O)Nc1ccccc1-c1nc2ccccc2n(CC(=O)c2ccc(Cl)cc2)c1=O,35% (active)
7,O=C(CN1CCN(Cc2ccccc2Cl)C1=O)NCc1ccccc1Cl,67%
8,COc1ccccc1NC(=O)N1CCNCC1,73%
9,O=S(=O)(c1ccccc1)c1nc(-c2cccc(Cl)c2)oc1N1CCOCC1,57%
10,CCc1ccc(Sc2cc(C(=O)O)c3ccccc3n2)cc1,78%
11,Oc1cc2ccsc2c2ccccc12,9% (active)
12,CCCn1c(=O)c2sccc2n2c(CCCC(=O)Nc3ccc(C)c(F)c3)nnc12,88%
13,CCOC(=O)c1c(C)[nH]c(C)c1S(=O)(=O)N(C)CC(=O)Nc1ccc(C)cc1Br,72%
14,COc1ccc2oc(-c3cccc(NC(=O)c4ccc(C#N)cc4F)c3)nc2c1,79%
15,CCc1ccc(S(=O)(=O)Nc2ccc3c(c2)n(C)c(=O)c(=O)n3C)cc1,79%
16,CCCCNc1nc2c(S(=O)(=O)c3ccc(C)cc3)nnn2c2ccsc12,114%
17,N#Cc1cccc(NC(=O)CCNS(=O)(=O)c2ccc3c(c2)CCN3C(=O)C2CC2)c1,82%
18,COc1ccc(N2CCN(S(=O)(=O)c3ccc(-c4ccno4)cc3OC)CC2)cc1,6% (active)
19,COc1ccc(CCN2C(=O)c3[nH]nc(-c4ccccc4O)c3C2c2ccc(OC)c(OC)c2)cc1 (centres undefined),45% (active)
20,CCOC(=O)c1cnc2ccc(OC)cc2c1NCCc1ccccc1,-2% (active)
21,c1ccc(N2CCN(c3ccccc3)C2c2cccs2)cc1,67%
22,Cc1ccc(C(=O)c2oc3ccccc3c2NC(=O)Cc2ccccc2)cc1,50%

# Reference: PubChem BioAssay AID463173 (ICCB-Longwood Screening Facility, Harvard Medical School, 2010)
